Source: PubChem BioAssay (NCI)
The panel holds about 79,000 compounds, 15% with a hit somewhere; the sample as a whole holds those more often. A number with no mark means an inactive call. Calls of active or inactive are those of the source. Rule as the data show it: active = growth inhibition above about 70%; inactive = the rest.

assay: NCI Yeast Anticancer Drug Screen. Data for the mlh1 strain (AID 171);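 also: 0% = growth of vehicle-treated control cultures of the same strain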; settings: S. cerevisiae mlh1 strain growth inhibition; at 11.0 µM; stronger effect = higher value
Procedure, shortened: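 A yeast strain with a defined genetic lesion serves as the test organism. Cultures receive compound or vehicle, and growth is measured.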

Structure (SMILES) | growth inhibition
COc1ccc(/C=C2\CCc3ccccc3C2=O)cc1OC | 26%
O=Cc1ccccc1B(O)O | 86% (active)
O=C(O)[C@H]1[C@@H](C2CCCCC2)O[C@@H](C2CCCCC2)O[C@H]1C(F)(F)F | -4%
CN(NC(=O)/C(=C/C=C/c1ccccc1)NC(=O)c1ccccc1)C1=C(Cl)C(=O)[N+](c2ccccc2)=CC1 | 37%
CCCCOc1ccc(Nc2c3ccccc3nc3ccccc23)cc1 | 34%
N#C/C(=C1C=C/C(=N\O)C(Cl)=C\1)c1ccccc1 | 7%
COc1ccc(C(=O)OCCc2ccccc2)cc1 | -5%
Cc1c2ccncc2c(C)c2c1oc1ccccc12 | 8%
CCCC#CCOC(=O)c1cc([N+](=O)[O-])cc([N+](=O)[O-])c1 | 99% (active)
Nc1nc(Nc2ccccc2)nc(Nc2ccccc2)n1 | -3%
COc1ccc(/C=C2\S/C(=N/Nc3nc(-c4ccccc4)cs3)NC2=O)cc1OC | 96% (active)
CC(O)CN1C(=O)c2cccc3cc([N+](=O)[O-])cc(c23)C1=O (stereo unspecified) | 14%
Cn1c(COc2ccc(/C=N/NC(=O)CCC(=O)N/N=C/c3ccc(OCc4c[n+]5ccccc5n4C)cc3)cc2)c[n+]2ccccc12 | -1%
COC1=C(N=[N+]=[N-])C(=O)c2ncccc2C1=O | 21%
CCN(CC)c1ccc(N=Nc2cc(S(=O)(=O)O)ccc2O)c(O)c1 | -22%
O=C1C(C(O)(C(F)(F)F)C(F)(F)F)CCC1C(O)(C(F)(F)F)C(F)(F)F (stereo unspecified) | 11%
CN(C)CCNC(=O)c1cccc2nc3c(ccc4ccccc43)nc12 | 3%
O=S(=O)(CCC[C@H]1[C@@H](CCOCc2ccccc2)C2CCCN1O2)c1ccccc1 (stereo partly specified) | 1%
Nc1c([N+](=O)[O-])cc2c3c(cccc13)CC2 | 20%
CC1=Cc2ccc(C)cc2C(=O)C1=O | 71% (active)
C=Cc1c(C)c(O)cc2c1-c1ccc(O)c(C)c1CC2 | 3%
NCC(O)CSCc1ccc(Cl)cc1 (stereo unspecified) | -4%
C[n+]1c(-c2ccc(NC(=O)c3ccc(C(=O)Nc4ccc(-c5cn6ccccc6[n+]5C)cc4)cc3)cc2)cn2ccccc21 | 23%
CNC(=O)OCc1c(COC(=O)NC)c(C)n(-c2ccc(Cl)c(Cl)c2)c1C | 10%
[O-]c1c2cc(-[n+]3c(-c4ccccc4)cc(-c4ccccc4)cc3-c3ccccc3)cc1COCCOCCOCCOCCOC2 | -2%
C[Si](C)(C)Cc1ccccc1C(=O)O | 3%
